In PubChem BioAssay AID1159580 (chemical genetic matrix, 2015):
About 2,000 (36%) of roughly 5,500 compounds were called active. Another 18% or so got no clear call; they are omitted. Rule as the data show it: active = normalized growth mostly below about 0.91 (no sharp cut-off); inconclusive = no clear call, values can overlap the other calls; inactive = mostly above about 0.92. The list shows a part of the results.

Assay: chemical genetic growth profiling, strain panel (AID 1159580);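 also: tested at 20 µM; growth read once vehicle control cultures reached saturation at 30 °C; 1 = growth at the plate median or of vehicle wells; lower values mean less growth of the strain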
Details: growth OD

Measured: normalized growth

CC(=O)NO
inactive: S. cerevisiae deletion strains, locus YJL187C, strain SWE1, stronger effect = lower value 0.992 | S. cerevisiae deletion strains, locus YJR043C, strain POL32, stronger effect = lower value 1.07 | S. cerevisiae deletion strains, locus YJR066W, strain TOR1, stronger effect = lower value 0.993 | S. cerevisiae deletion strains, locus YKL009W, strain mrt4, stronger effect = lower value 0.989 | S. cerevisiae deletion strains, locus YKL068W, stronger effect = lower value 0.995 | S. cerevisiae deletion strains, locus YKL085W, strain MDH1 (second series), stronger effect = lower value 0.994 | S. cerevisiae deletion strains, locus YKL085W, strain MDH1, stronger effect = lower value 0.994 | S. cerevisiae deletion strains, locus YKL160W, strain elf1, stronger effect = lower value 0.961 | S. cerevisiae deletion strains, locus YKL190W, strain CNB1, stronger effect = lower value 1 | S. cerevisiae deletion strains, locus YKR001C, strain vps1, stronger effect = lower value 1.02 | S. cerevisiae deletion strains, locus YKR026C, strain gcn3, stronger effect = lower value 0.98 | S. cerevisiae deletion strains, locus YKR091W, strain srl3, stronger effect = lower value 0.985 | S. cerevisiae deletion strains, locus YLL001W, strain dnm1, stronger effect = lower value 0.922 | S. cerevisiae deletion strains, locus YLL026W, stronger effect = lower value 0.988 | S. cerevisiae deletion strains, locus YLL041C, strain sdh2, stronger effect = lower value 0.988 | S. cerevisiae deletion strains, locus YLR027C, strain aat2, stronger effect = lower value 0.981 | S. cerevisiae deletion strains, locus YLR039C, strain RIC1, stronger effect = lower value 0.711 | S. cerevisiae deletion strains, locus YLR058C, strain SHM2, stronger effect = lower value 0.988 | S. cerevisiae deletion strains, locus YLR102C, strain apc9, stronger effect = lower value 0.996 | S. cerevisiae deletion strains, locus YLR113W, strain HOG1, stronger effect = lower value 0.973 | S. cerevisiae deletion strains, locus YLR221C, strain rsa3, stronger effect = lower value 0.922 | S. cerevisiae deletion strains, locus YLR258W, strain gsy2, stronger effect = lower value 0.964 | S. cerevisiae deletion strains, locus YLR262C, strain YPT6 (second series), stronger effect = lower value 0.986 | S. cerevisiae deletion strains, locus YLR262C, strain YPT6, stronger effect = lower value 0.746 | S. cerevisiae deletion strains, locus YLR268W, strain sec22, stronger effect = lower value 0.965 | S. cerevisiae deletion strains, locus YLR320W, strain mms22, stronger effect = lower value 0.892 | S. cerevisiae deletion strains, locus YLR330W, strain CHS5, stronger effect = lower value 0.996 | S. cerevisiae deletion strains, locus YLR342W, strain FKS1 (second series), stronger effect = lower value 0.901 | S. cerevisiae deletion strains, locus YLR342W, strain FKS1, stronger effect = lower value 0.98 | S. cerevisiae deletion strains, locus YLR357W, strain rsc2, stronger effect = lower value 0.971 | S. cerevisiae deletion strains, locus YLR370C, strain arc18, stronger effect = lower value 0.949 | S. cerevisiae deletion strains, locus YLR371W, strain rom2, stronger effect = lower value 0.987 | S. cerevisiae deletion strains, locus YLR384C, strain iki3, stronger effect = lower value 0.983 | S. cerevisiae deletion strains, locus YLR418C, strain cdc73, stronger effect = lower value 0.851 | S. cerevisiae deletion strains, locus YML016C, strain PPZ1, stronger effect = lower value 0.993 | S. cerevisiae deletion strains, locus YML032C, strain rad52, stronger effect = lower value 0.951 | S. cerevisiae deletion strains, locus YML120C, strain ndi1, stronger effect = lower value 0.948 | S. cerevisiae deletion strains, locus YML124C, strain tub3, stronger effect = lower value 0.995 | S. cerevisiae deletion strains, locus YMR058W, strain fet3, stronger effect = lower value 0.988 | S. cerevisiae deletion strains, locus YMR078C, strain ctf18, stronger effect = lower value 0.991 | S. cerevisiae deletion strains, locus YMR125W, strain sto1, stronger effect = lower value 0.963 | S. cerevisiae deletion strains, locus YMR129W, stronger effect = lower value 0.99 | S. cerevisiae deletion strains, locus YMR205C, strain PFK2, stronger effect = lower value 0.951 | S. cerevisiae deletion strains, locus YMR223W, strain ubp8, stronger effect = lower value 0.968 | S. cerevisiae deletion strains, locus YMR231W, strain pep5, stronger effect = lower value 0.987 | S. cerevisiae deletion strains, locus YMR307W, strain GAS1, stronger effect = lower value 1.17 | S. cerevisiae deletion strains, locus YNL067W, strain RPL9B, stronger effect = lower value 0.949 | S. cerevisiae deletion strains, locus YNL071W, strain lat1, stronger effect = lower value 0.976 | S. cerevisiae deletion strains, locus YNL183C, strain NPR1, stronger effect = lower value 0.968 | S. cerevisiae deletion strains, locus YNL209W, strain ssb2, stronger effect = lower value 0.985 | S. cerevisiae deletion strains, locus YNL233W, strain BNI4, stronger effect = lower value 0.939 | S. cerevisiae deletion strains, locus YNL248C, strain rpa49, stronger effect = lower value 0.956 | S. cerevisiae deletion strains, locus YNL250W, strain rad50, stronger effect = lower value 0.976 | S. cerevisiae deletion strains, locus YNL271C, strain bni1, stronger effect = lower value 0.984 | S. cerevisiae deletion strains, locus YNL298W, strain CLA4, stronger effect = lower value 0.993 | S. cerevisiae deletion strains, locus YNL307C, strain MCK1, stronger effect = lower value 0.978 | S. cerevisiae deletion strains, locus YNL322C, strain KRE1 (second series), stronger effect = lower value 0.957 | S. cerevisiae deletion strains, locus YNR049C, strain mso1, stronger effect = lower value 0.977 | S. cerevisiae deletion strains, locus YNR052C, strain pop2, stronger effect = lower value 0.97 | S. cerevisiae deletion strains, locus YOL012C, strain htz1 0.899 | S. cerevisiae deletion strains, locus YOL147C, strain pex11, stronger effect = lower value 0.992 | S. cerevisiae deletion strains, locus YOR001W, strain rrp6, stronger effect = lower value 1.01 | S. cerevisiae deletion strains, locus YOR061W, strain CKA2, stronger effect = lower value 1 | S. cerevisiae deletion strains, locus YOR069W, strain VPS5, stronger effect = lower value 1.01 | S. cerevisiae deletion strains, locus YOR070C, strain gyp1, stronger effect = lower value 0.979 | S. cerevisiae deletion strains, locus YOR080W, strain dia2, stronger effect = lower value 0.977 | S. cerevisiae deletion strains, locus YOR083W, strain WHI5, stronger effect = lower value 0.962 | S. cerevisiae deletion strains, locus YOR106W, strain vam3, stronger effect = lower value 0.975 | S. cerevisiae deletion strains, locus YOR136W, strain idh2, stronger effect = lower value 0.989 | S. cerevisiae deletion strains, locus YOR144C, strain elg1, stronger effect = lower value 0.996 | S. cerevisiae deletion strains, locus YOR184W, strain ser1, stronger effect = lower value 0.974 | S. cerevisiae deletion strains, locus YOR231W, strain MKK1, stronger effect = lower value 0.992 | S. cerevisiae deletion strains, locus YOR265W, strain rbl2, stronger effect = lower value 0.986 | S. cerevisiae deletion strains, locus YOR270C, strain vph1, stronger effect = lower value 0.944 | S. cerevisiae deletion strains, locus YOR290C, strain snf2, stronger effect = lower value 0.948 | S. cerevisiae deletion strains, locus YOR316C, strain cot1, stronger effect = lower value 0.996 | S. cerevisiae deletion strains, locus YPL051W, strain arl3, stronger effect = lower value 0.985 | S. cerevisiae deletion strains, locus YPL078C, strain atp4, stronger effect = lower value 0.97 | S. cerevisiae deletion strains, locus YPL106C, strain sse1, stronger effect = lower value 0.969 | S. cerevisiae deletion strains, locus YPL240C, strain hsp82, stronger effect = lower value 0.983 | S. cerevisiae deletion strains, locus YPL256C, strain CLN2, stronger effect = lower value 0.994 | S. cerevisiae deletion strains, locus YPR119W, strain clb2, stronger effect = lower value 1 | S. cerevisiae deletion strains, locus YPR141C, strain kar3, stronger effect = lower value 1 | S. cerevisiae deletion strains, locus YPR163C, strain tif3, stronger effect = lower value 0.984 | S. cerevisiae deletion strains, locus YPR167C, strain met16, stronger effect = lower value 0.983 | S. cerevisiae deletion strains, strain wtn01, stronger effect = lower value 0.969 | S. cerevisiae strains, strain wild type, stronger effect = lower value 0.981
